# PubChem BioAssay AID736 (The Scripps Research Institute Molecular Screening Center, 2007)
# About 210 (0.22%) of roughly 97,000 compounds were called active. This is one part of a sample in which actives are shown more often than they occur. Unmarked numbers belong to inactive results. No stated cut-off is given here; in the data, active means inhibition above about 45%; inactive means the rest.
# Biological target: Sphingosine 1-phosphate receptor 2 (Homo sapiens) (UniProt O95136)
# Assay: blockers of S1P2 receptor signalling – cell-based, primary screen (AID 736);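 further: CRE beta-lactamase reporter cells expressing human S1P2 stimulated with S1P; 0% = agonist at EC80 alone and 100% = agonist plus reference antagonist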
# Details: cell-based S1P2 antagonist assay, at 5 µM, stronger effect = higher value
# Chain of Sphingosine 1-phosphate receptor 2 (Homo sapiens) (O95136 whole entry, looked up): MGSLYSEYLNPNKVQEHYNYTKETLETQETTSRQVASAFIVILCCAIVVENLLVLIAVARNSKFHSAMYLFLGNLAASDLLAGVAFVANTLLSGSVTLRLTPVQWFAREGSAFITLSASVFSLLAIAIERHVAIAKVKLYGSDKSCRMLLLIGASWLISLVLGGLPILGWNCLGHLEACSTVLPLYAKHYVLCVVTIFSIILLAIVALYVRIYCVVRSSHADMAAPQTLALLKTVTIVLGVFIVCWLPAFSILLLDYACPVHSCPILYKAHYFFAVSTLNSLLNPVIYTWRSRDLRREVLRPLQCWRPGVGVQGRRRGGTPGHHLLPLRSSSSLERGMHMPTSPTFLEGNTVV
row,SMILES,inhibition
1,O=C(Nc1nnc(CCOCCOCCc2nnc(NC(=O)c3ccco3)s2)s1)c1ccco1,0.16%
2,COc1ccc(C2C(C(C)=O)=C(O)C(=O)N2Cc2cccnc2)cc1 (configuration not stated),5.26%
3,CC1(C)NC(=O)N(CCCCSc2ccc(Cl)cc2)C1=O,11.3%
4,COc1ccc(C(=O)Nc2nc(-c3ccc(S(=O)(=O)N4CCOCC4)cc3)cs2)cc1,19.7%
5,CCn1c(SCc2ccc(C)cc2)nnc1-c1nn(-c2ccccc2)ccc1=O,7.22%
6,COC(=O)c1cccc(-n2[nH]nnc2=S)c1,15.5%
7,O=C(Nc1nccs1)C1CCN(S(=O)(=O)c2ccc(Cl)c(C(F)(F)F)c2)CC1,13.1%
8,COc1cccc(NC(=O)Cc2ccc(C)cc2)c1,-17%
9,Cc1nc2ccccc2cc1O,-18.9%
10,CCOc1ccc(-n2c(N)c(C(=O)NCC3CCCO3)sc2=S)cc1 (configuration not stated),1.44%
11,Cc1ccc(-c2cc(C(=O)NCC3CCCO3)c3ccccc3n2)o1 (configuration not stated),6.28%
12,Cc1[nH]n(-c2ccc(Cl)cc2)c(=O)c1/C=N/n1c(C)nc2ccccc2c1=O,2.28%
13,Cc1ccccc1-n1nc(C)c2cc(C(=O)NC3CC3)sc21,2.59%
14,Cc1nnc(SCc2nc3ccccc3nc2C)s1,-20.9%
15,COC(=O)C(NC(=O)c1ccc(OC)cc1)(Nc1ncc(S(=O)(=O)c2ccc([N+](=O)[O-])cc2)s1)C(F)(F)F (configuration not stated),19.9%
16,O=[N+]([O-])c1ccccc1/C=N/n1c(COc2ccccc2)n[nH]c1=S,18.3%
17,CCOC(=O)c1ccccc1NS(=O)(=O)c1ccc(OC)cc1,-9.6%
18,C=CCNC(=O)c1csc(-c2ccccc2)n1,5.01%
19,CC(C)(C)c1ccc(C(=O)CSc2ncn[nH]2)cc1,19.4%
20,CC1(C)C2CCC13CS(=O)(=O)NC3C2 (configuration not stated),2.66%
21,COC(=O)CSc1nc(C)c2ccc(OC)cc2n1,7.81%

row,SMILES,inhibition
1,CC(C)OCCCNc1ncnc2c1[nH]c1ccc(F)cc12,65.9% (active)
2,O=C(CCCN1C(=O)c2cccc3cccc(c23)C1=O)N1CCN(Cc2ccc3c(c2)OCO3)CC1,13.4%
3,O=C(CCS(=O)(=O)c1cccc2nsnc12)N1CCN(c2ccccc2F)CC1,11.1%
4,Cc1cc(-c2ccc(/C=N/n3cnnc3)o2)c([N+](=O)[O-])cc1C,1.7%
5,O=C(Nc1cccc(-c2nc3ncccc3o2)c1)c1ccco1,-19.4%
6,Cc1ccc(CN(C(=O)c2sc3ccccc3c2Cl)C2CCS(=O)(=O)C2)cc1 (configuration not stated),15.7%
7,O=C(O)c1cccnc1NC1CCCC1,-6.46%
8,CCC(C)NC(=O)c1ccccc1NC(=O)c1ccccc1N(C)S(C)(=O)=O (configuration not stated),-10.9%
9,Cc1nn(-c2ccccc2)c(Cl)c1C(=O)Nc1ccccc1,-0.13%
10,CCc1nnc(NC(=O)CSc2nc3ccccc3c(=O)n2CCCOC)s1,2.95%
11,O=C(COc1ccc(Cl)cc1)NCCSc1ccccc1,-5.9%
12,Cc1ccc(CN(N=Nc2nonc2N)c2nonc2N)c(C)c1,-6.92%
13,COc1ccc(N2CCN(Cc3ccc(Br)s3)CC2)cc1,-19.3%
14,CC(C)N(c1ccccc1)c1ncnc(NCCC(=O)O)c1[N+](=O)[O-],15.5%
15,Cc1nnsc1S(=O)(=O)Cc1ccccc1Cl,6.79%
16,CC(=O)Nc1cc(C(=O)O)ccc1S(=O)(=O)c1ccc(Cl)cc1,3.81%
17,Clc1ccccc1SCc1nc2ccccc2[nH]1,11.2%
18,COc1cccc(N2CCN(C3CC(=O)N(c4ccc(Cl)cc4)C3=O)CC2)c1 (configuration not stated),-1.94%
19,CCN1CCCC1CNc1ncnc2c1[nH]c1ccc(F)cc12 (configuration not stated),-0.72%
20,CCOc1ccc(C(O)Cc2nc3ccccc3n2C)cc1 (configuration not stated),-0.2%
21,CS(=O)(=O)Nc1cccc(C2=NN(S(=O)(=O)c3ccccc3)C(c3cccs3)C2)c1 (configuration not stated),21.1%

row,SMILES,inhibition
1,N=c1c2c(-c3ccccc3)c(-c3ccccc3)oc2ncn1Cc1ccco1,2.42%
2,COc1ccc(Cc2nnc(SC)[nH]c2=O)cc1,-19.6%
3,Cn1c(NN)nc2sc3c(c2c1=O)CCC3,-7.52%
4,COc1ccccc1NC(=O)/C=C/C(N)=O,-12.8%
5,CCC(C)NC(=O)CSC1=Nc2ccccc2C2=NC(CCC(=O)NCc3ccco3)C(=O)N12 (configuration not stated),1.95%
6,CCN1CCN(CCCCOc2ccccc2F)CC1,-15.3%
7,Cc1cc(C)cc(OCC(=O)Nc2nc3ccc([N+](=O)[O-])cc3s2)c1,4.48%
8,CCCSC(=S)NC1CCS(=O)(=O)C1 (configuration not stated),15.8%
9,Cc1cc(C)c([N+](=O)[O-])cc1-c1ccc(/C=N/NC(=O)c2nonc2N)o1,-20.8%
10,COc1ccc(C2CC(=O)Nc3sc(=N)c4c(N)c(C#N)c(N)nc4c32)cc1OC (configuration not stated),-38.4%
11,O=C(Nc1nccs1)c1cc(S(=O)(=O)N2CCOCC2)c(Cl)cc1Cl,0.95%
12,Cc1cc(=O)[nH]c(SCc2cccc(F)c2)n1,-28.1%
13,COc1cc(N2CCCC2)c(OC)cc1/C=C(/C#N)c1cccc(Br)c1,-9.11%
14,CCN(CC)C(=O)CSc1nc2ccccc2o1,3.55%
15,COc1ccc2[nH]c(=O)c(CNc3ccc(C)c(C)c3)cc2c1,17.9%
16,Cc1cc([N+](=O)[O-])c(N2CCC[C@@H]2C(=O)O)c([N+](=O)[O-])c1,16.9%
17,COc1ccc(/C=C(\NC(=O)c2ccc(OC)c(OC)c2)C(=O)NCCc2c[nH]c3ccccc23)cc1,8.6%
18,Cc1ccc(N(Cc2ccc(C(=O)Nc3ccccc3C(=O)NCc3ccco3)cc2)S(C)(=O)=O)cc1C,29.7%
19,CSc1nc(N(C)NC(=O)c2cccc(C)c2)c2ccccc2n1,5.9%
20,CCCCOC(=O)Cn1c(=O)n(CC(=O)OCCCC)c2cc(C)ccc21,-1.39%
